# Results from PubChem BioAssay (NCI).
# Compounds without any hit were thinned out: in the full panel of roughly 83,000, 20% have a hit.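 Note: values are percent growth. 100 is the growth of untreated cells, values between 100 and 0 indicate rising inhibition; between -100 and 0 indicates cell death.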 The source made the active and inactive calls. How the source made its calls: active means growth percent below 10; inactive means the rest.
# System: HL-60(TB) leukemia
# Test: NCI-60 one-dose screen, 48 h (100 = growth as untreated, 0 = no growth, -100 = all killed)
# Conditions: 10 µM unless noted
row,Compound,growth
1,CCc1ccccc1C(=O)N(CC)CC,95.1% (inactive)
2,O=C1/C(=C/c2ccc(OCc3ccccc3)cc2)Oc2cc(OCCN3CCCCC3)ccc21,80.9% (inactive)
3,CCOc1ccc(-n2nc(C(=O)Nc3ccccc3)nc2-c2cc(OC)c(OC)c(OC)c2)cc1,32.9% (inactive)
4,Nc1nc(Nc2ccccc2)n[nH]1,97.7% (inactive)
5,CCC(O)CC(CC)CO (stereo not given),94.2% (inactive)
6,OC(c1ccc(Cl)cc1)(c1ccc(Cl)cc1)C(O)(c1ccc(Cl)cc1)c1ccc(Cl)cc1,51.2% (inactive)
7,CCN(CC)c1ccc(/C=N/NC(=O)c2ccc(Nc3ccnc(C(F)(F)F)c3)cc2)c(O)c1,53.2% (inactive)
8,COC(=O)C1(C)CCC[C@]2(C)[C@H]3C[C@H]4C(C(C)C)=C[C@]3(CC[C@@H]12)[C@H]1[C@@H]4[C@@H](OCC#CCN2CCOCC2)CC[C@@H]1OCC#CCN1CCOCC1 (stereo not given in full),88.7% (inactive)
9,O=C(O)COc1ccc2c(=O)c3sc4c(=O)c5ccccc5c(=O)c4c3c(=O)c2c1,42.7% (inactive)
10,O=C1/C=C/[C@@H](O)[C@@H]2C[C@@H](O)C[C@H]2/C=C/CCC[C@H](CCOCc2ccccc2)O1,0.107% (active)
11,COc1ccc(C(c2cc(OC)c(OC)c(OC)c2)n2cncn2)cc1O (stereo not given),-32.5% (active)
12,NC(=N\N=C/Cc1ccccc1)/C(N)=N\N=C\Cc1ccccc1,70.8% (inactive)
13,C=C1C(=O)O[C@H]2[C@H]1CC/C(C=Nc1c(N)cc(F)cc1Br)=C\CC[C@@]1(C)O[C@@H]21,37.1% (inactive)
14,O=C1COc2ccccc2C(=O)N1CCCCN1CCCCC1,75.3% (inactive)
15,Cc1c(Cl)c(C)c(Cc2c(C)c(Cl)c(C)c(Cl)c2O)c(O)c1Cl,10.3% (inactive)
16,O=C(Nc1ccc(-n2ccc3c(NC(=O)c4ccccc4)nccc32)cc1)Nc1ccc(Cl)c(Cl)c1,-16.4% (active)
17,CCCn1c(N)c(C(=O)CNc2ccc(I)cc2)c(=O)[nH]c1=O,-5.9% (active)
18,Cc1noc(C)c1CSc1ccccc1C(=O)N1CCN(c2cccc(C(F)(F)F)c2)CC1,74.4% (inactive)
19,CS(=O)(=O)N1CCN(Cc2cc3nc(-c4cccc5[nH]ncc45)nc(N4CCOCC4)c3s2)CC1 (tested in a mixture with another compound),5.83% (active)
20,Cn1cnc([N+](=O)[O-])c1S(=O)(=O)Oc1ccccc1,54.3% (inactive)

row,Compound,growth
1,CCn1c2c(c3ccccc31)SC1c3cccn3CCN1C2=S (stereo not given),87.5% (inactive)
2,CCOC(=O)C1=C(C)N2C(=NC3=C(CCCC/C3=C\c3cc(OC)c(OC)c(OC)c3)C2c2cc(OC)c(OC)c(OC)c2)S1 (stereo not given),49.9% (inactive)
3,CCCCCc1c(C)[nH]c(/C=C2\N=C(c3ccc[nH]3)C=C2Oc2ccc(OC)cc2)c1C,-39% [100 µM] (active)
4,COc1cc(/C=C/C(=O)c2ccc(Cl)cc2)cc(CN2CCCCC2)c1O,94.2% (inactive)
5,Nc1nc2c(c3ncccc13)C(c1ccccc1)Cc1ncccc1-2 (stereo not given),65.9% (inactive)
6,CCCCCCCCCCN1CC2CCCCC2C1 (stereo not given),68.5% (inactive)
7,COc1ccc(/C(=C(\c2ccccc2)[N+](=O)[O-])c2ccc(OCCN3CCCC3)cc2)cc1,64.1% (inactive)
8,COc1cc([N+](=O)[O-])c2ncccc2c1O,72.1% (inactive)
9,C=C1C(=O)O[C@H]2[C@H]1CC/C(CNS(=O)(=O)c1ccc3ccccc3c1)=C\CC[C@@]1(C)O[C@@H]21,-48.4% (active)
10,CCCCCCCCCCn1cc[n+](C)c1,51.9% (inactive)
11,C=C(C)[C@@H]1CC[C@]2(C(=O)OCCOCCOCC[P+](c3ccccc3)(c3ccccc3)c3ccccc3)CC[C@]3(C)[C@H](CC[C@@H]4[C@@]5(C)CC[C@H](C)C(C)(C)[C@@H]5CC[C@]43C)[C@@H]12,-72.5% (active)
12,Cc1ccc2[nH]c(=O)c3c(c2c1)Oc1ncn2nc(-c4ccco4)nc2c1C3c1ccc(Cl)cc1 (stereo not given),96.8% (inactive)
13,CCOC(=O)c1c[nH][nH]c1=O,110% (inactive)
14,N=C(N)c1ccc(-c2ccc(-c3ccco3)o2)cc1F,-17.1% (active)
15,COc1ccc(C2Nc3nc(OC)n(C)c(=O)c3N=C3c4ccccc4C(=O)C32)cc1 (stereo not given),67.1% (inactive)
16,Cc1ccc(C(=O)Nc2nc3c(s2)CN(Cc2ccccc2)CC3)cn1,92.6% (inactive)
17,O=C(CSSCC(=O)c1ccc(Cl)cc1)c1ccc(Cl)cc1,44.7% (inactive)
18,CC(=O)C1C(=O)C(=O)N(c2ccc(Cl)c(Cl)c2)C1=O (stereo not given),98.6% (inactive)
19,Clc1ccc(-c2nc(-c3cccs3)no2)cc1,108% (inactive)
20,COc1cc2c(c(OC)c1OC)CCC(c1cccc(C(=O)Nc3ccc([N+](=O)[O-])cc3)c1)O2 (stereo not given),38.8% (inactive)
